Screening results from PubChem BioAssay.
SMN2 splice up – qHTS Assay for Enhancers of SMN2 Splice Variant Expression. HEK293 SMN2-luciferase splicing reporter, luminescence, 30-36 h. Potency, µM (highest dose often 46.1 µM), inactives show at the highest dose activity change, positive = activation, usual class: activators. 2.8% of 210,000 active. AID 1458, 2008; further: % of control where 0% means no effect; nearly all actives have a fitted effect of over 55% in size
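HEK293 cells carry an SMN2 […]–luciferase reporter in which exon 7 inclusion puts luciferase in frame. Cells were plated 10-12 h before compound addition, then incubated 30-36 h at 37C. ONE-Glo luminescence was read; sodium butyrate at 4.5 mM final served as control.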
NPC1 promoter act – qHTS Assay for NPC1 Promoter Activators; Huh7 NPC1 promoter luciferase reporter, 24 h; Potency, µM (titrated, usually from 9.22 µM), without a hit: at the highest dose activation, usual class: activators; 2.4% of 320,000 active; AID 485313, 2010; further: % of control where 0% means no effect; nearly all actives have a fitted effect of over 60% in size
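Readout is luciferase luminescence, reflecting NPC1 promoter activation in stably transfected Huh7 cells after 24 h compound exposure at 37 °C in reduced-serum medium with 10% FBS.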
KinaseGlo FLuc – Counterscreen for Luciferase (Kinase-Glo TM) Inhibition; AID 1379, 2008; Luciferin 4-monooxygenase (Photuris pensylvanica), Q27757; 0.28% of 200,000 active; Potency, µM (highest dose often 38.3 µM), without a hit: at the highest dose activity change, negative = inhibition, actives largely listed as inhibitors; Kinase-Glo luciferase, ATP luminescence, 8 min; further: on the % scale 0 is the no-effect control and ±100 the full control effect; nearly all actives have a fitted effect of over 60% in size
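Compound is pinned into ATP-containing buffer (10 uM ATP, imidazole pH 7.2, 7 mM MgCl2). Kinase-Glo luciferase reagent is then added. Light output is recorded following an 8-min room-temperature incubation.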
Rab9 promoter act – qHTS Assay for Rab9 Promoter Activators; Potency, µM (top dose mostly 9.22 µM), for the others: at the top dose activation, negative = inhibition, hits mostly activators; Huh7 Rab9 promoter-luciferase reporter, luminescence, 24 h; 2.8% of 320,000 active; further: % of control where 0% means no effect; nearly all actives have a fitted effect of over 60% in size
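Huh7 cells stably carrying a Rab9 promoter-luciferase reporter, 1500 cells per well in OP-MEM I with 10% FBS, treated with compound 24 hours at 37C. Luciferase activity read by luminescence after 10 minutes with Amplite reagent.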
FLuc counter – qHTS profiling assay for firefly luciferase inhibitor/activator using purifed enzyme and Km concentrations of substrates (counterscreen for miR-21 project) | Potency, µM (series often up to 57.5 µM), without a hit: at the top dose activity change, negative = inhibition, usual class: inhibitors | AID 588342, 2011 | 6.9% of 360,000 active | Luciferin 4-monooxygenase (Photinus pyralis), P08659 | purified FLuc, Km substrates, luminescence inhibition;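 further: plate controls were vehicle for no effect and reference inhibitor for full effect; nearly all actives have a fitted effect of over 55% in size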
Target sequence (P08659 whole entry, looked up): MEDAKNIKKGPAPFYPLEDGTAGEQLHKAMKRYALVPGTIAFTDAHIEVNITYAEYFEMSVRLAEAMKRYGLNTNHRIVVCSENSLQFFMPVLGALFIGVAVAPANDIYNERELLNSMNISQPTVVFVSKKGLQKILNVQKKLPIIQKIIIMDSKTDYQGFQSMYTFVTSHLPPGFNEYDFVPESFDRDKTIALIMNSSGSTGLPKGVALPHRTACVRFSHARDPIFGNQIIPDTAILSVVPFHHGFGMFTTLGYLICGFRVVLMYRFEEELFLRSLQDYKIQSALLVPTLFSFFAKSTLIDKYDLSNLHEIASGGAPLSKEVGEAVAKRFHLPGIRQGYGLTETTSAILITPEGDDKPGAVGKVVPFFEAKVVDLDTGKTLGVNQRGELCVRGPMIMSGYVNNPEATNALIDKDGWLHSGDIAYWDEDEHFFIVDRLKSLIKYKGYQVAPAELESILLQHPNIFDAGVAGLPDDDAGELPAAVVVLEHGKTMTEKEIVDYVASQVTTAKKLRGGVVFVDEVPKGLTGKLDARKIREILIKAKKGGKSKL
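Purified P. pyralis luciferase, 10 nM final, with Km-level 10 uM D-luciferin and 10 uM ATP in 50 mM Tris acetate pH 7.5, 10 mM Mg acetate, 0.01% Tween-20, 0.05% BSA; 6-point qHTS titration about 60 µM downward; luminescence read.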
Numbers without * were called inactive; ? = inconclusive; nt = not tested or not shown; [ ] = dose if it differs, or a comment. This is a sample that favours compounds with a hit; in the whole collection about 7.3% have one here. The call rests on the fitted dose curve; in most records, active means well fitted curve in the direction sought with a large enough effect; inconclusive means small, poorly fitted or top-dose-only effect, or another doubt; inactive means no such curve, though single readings can be large; an effect the other way counts as inactive or inconclusive. Potency means the concentration at half of the fitted maximal effect.

SMILES | SMN2 splice up | NPC1 promoter act | KinaseGlo FLuc | Rab9 promoter act | FLuc counter
O=C(NCC(=O)N1CCCC(C(F)(F)F)C1)c1ccc(Oc2ccccc2)cc1 (configuration not stated) | nt | ? | nt | 2.5µM* | 0.27µM*
O=C(O)c1ccccc1SCc1cn2cc(Cl)ccc2n1 | ? | ? | 0% | 3.2µM* | 11µM*
COCCNc1nnc(SCC(=O)Nc2nnc(-c3ccccc3)o2)s1 | nt | -1% | nt | -5% | 19µM*
CCc1nnc(NC(=O)COc2ccc3c(c2)OCO3)s1 | nt | 23% | nt | 21% | -11%
O=C(Nc1ccc(C(F)(F)F)cc1)c1ccc2ncsc2c1 | nt | 3.5µM* | nt | 3.5µM* | 13µM*
CCc1cnc2c(c1SCC(=O)Nc1ccc(C)cc1C)c(=O)n(C)c(=O)n2C | nt | nt | nt | nt | 5%
Cc1cc(C(=O)COC(=O)c2ccc([N+](=O)[O-])o2)c(C)n1CC1CCCO1 (configuration not stated) | -3% | -1% | -2% | 2% | 11µM*
COc1ccc(NC(=O)c2cccc3c(=O)c4c([nH]c23)CCCC4)cc1 | nt | nt | nt | nt | -1%
COc1ccc([N+](=O)[O-])cc1C1NN=C(c2ccccc2O)S1 (configuration not stated) | -17% | -3% | 0% | 16% | ?
CC(C)c1ccc(C2N3CC4(C)CN2CC(c2ccccc2)(C3)C4=O)cc1 (configuration not stated) | 1% | nt | nt | nt | -11%
Cc1ccc(SCC(=O)Nc2ccc(-c3nnc(-c4ccco4)o3)cc2)cc1 | ? | 2.5µM* | -7% | 3.5µM* | 3%
CN(C)c1nc(N)nc(-c2nc3ccccc3s2)n1 | 8.9µM* | 8% | -7% | ? | ?
Cc1cccc(OCC(=O)Nc2cc(NC(=O)COc3cccc(C)c3C)cc(C(=O)O)c2)c1C | nt | 6% | nt | 23% | -3%
CC(C)c1ccc(/C=c2\sc3nc(-c4ccncc4)nn3c2=O)cc1 | 7% | 20% | -3% | 17% | 2.4µM*
COc1ccc2oc(=Nc3cc(F)ccc3F)c(C(N)=O)cc2c1 | -19% | -28% | 7% | -19% | -1%
COc1ccc(NC(=O)c2ccc(Cl)c(NC(=O)c3ccncc3)c2)cc1 | nt | -2% | -4% | -2% | ?
Oc1ccc(-c2nnc(-c3ccc(O)cc3)nn2)cc1 | 14µM* | 3.2µM* | -4% | 4µM* | 2.7µM*
O=C(c1cc(-c2ccccc2)nc2ccccc12)N1CCN(C2CCS(=O)(=O)C2)CC1 (configuration not stated) | nt | 0% | nt | 2% | 27µM*
CC(C)c1ccc(OCC(=O)Nc2cccc(C(=O)Nc3ccccc3C(=O)O)c2)cc1 | 14% | 0% | -1% | -4% | 21µM*
Cc1ccc(NC(=O)c2ccccc2Cl)c(Cl)c1 | -4% | 27% | -3% | ? | 19µM*
CCOC(=O)c1ccc(N=C2S/C(=C\c3cc(C)n(-c4cccnc4)c3C)C(=O)N2C)cc1 | 10% | -2% | 18% | 1% | 3%
O=C(NC(=S)NC1CCCCC1)c1ccccc1 | nt | ? | nt | ? | 15µM*
Cc1nc(NCCOc2ccccc2)sc1C(=O)Nc1ccccc1 | nt | 2.8µM* | nt | ? | ?
COCCn1c(C)cc(O)c(C(c2ccc(Cl)cc2)N2CCCCC2)c1=O (configuration not stated) | nt | nt | nt | nt | -8%
Nc1c(C(=O)Nc2ccc(C(F)(F)F)cc2)sc2nc(-c3cccs3)ccc12 | -5% | nt | nt | nt | -8%
SMILES | SMN2 splice up | NPC1 promoter act | KinaseGlo FLuc | Rab9 promoter act | FLuc counter
CCCCn1c(/N=C/c2ccc3c(c2)OCO3)nc2ccccc21 | 18% | -3% | -4% | 2% | 8.5µM*
Cc1ccc(-c2nnc(Nc3ccc(C(N)=O)cc3)c3ccccc23)cc1S(N)(=O)=O | nt | nt | nt | nt | -13%
CCCc1cc(C(=O)NCc2cccnc2)no1 | -3% | -2% | -1% | 4% | -2%
Cc1cccc(-c2nc3ccccc3n2Cc2ccccc2)c1 | 16% | nt | nt | nt | ?
COc1cccc(-c2cc(C(=O)Nc3cc(OC)c(OC)c(OC)c3)no2)c1 | 9% | -17% | 1% | -7% | ?
COc1cc(/C=N/Nc2nc(Nc3ccccc3)nc(N3CCCCC3)n2)ccc1OCC(=O)O | 15% | 12% | 0% | 17% | 0.95µM*
CCCNC(=O)c1noc2c1CCc1cc(OC)ccc1-2 | 11µM* | 1.4µM* | -5% | 2µM* | 4.3µM*
CCOC(=O)c1c(N)n(-c2ccc(Cl)c(Cl)c2)c2nc3ccccc3nc12 | 3% | nt | nt | nt | -1%
C#CC(C)(C)NC(=O)c1ccc(-c2ccccc2F)cc1 | nt | ? | nt | ? | 19µM*
CCCc1nnc(NC(=O)c2cc3ccccc3oc2=O)s1 | 12% | 8% | -2% | 2% | 0%[2.3 µM]
Cc1ccc(NS(=O)(=O)c2ccccc2F)cc1S(=O)(=O)N1CCCCCC1 | nt | -1% | nt | 3% | 2%
CC(C)C(=O)OCC(=O)NCc1ccccc1Cl | 2% | ? | 2% | -2% | 17µM*
O=C1OCCC1Sc1nnc(-c2ccco2)o1 (configuration not stated) | -1% | 0% | 0% | 7% | -2%
CCc1cccc2c(C(=O)COC(=O)c3ccc(O)cc3)c[nH]c12 | -3% | 12% | 1% | -4% | ?
Cc1ccccc1OCC(=O)Nc1ccc2c(c1)OCCO2 | nt | 3.5µM* | nt | 2.8µM* | 9.5µM*
CC(C)c1ccc(/C=C2\SC(=S)N(CCC(=O)N3CCCCC3CCO)C2=O)cc1 (configuration not stated) | nt | -24% | nt | -31% | 3.4µM*
COc1ccc(-c2nc3ccc(C)cc3c(=O)o2)cc1OC | nt | 2% | nt | 0% | 3.4µM*
CCCOc1ccc(-c2nonc2NC(=O)c2oc3ccc(Cl)cc3c2C)cc1OCCC | 4% | nt | nt | nt | -19%
CCOc1cccc2sc(NC(=O)c3ccc(Br)s3)nc12 | -21% | 19% | -1% | 16% | 2.7µM*
COc1ccc(-c2cn3cc(C(=O)NN)ccc3n2)cc1 | nt | ? | -7% | 0.32µM* | 7.6µM*
CC1CC(C)CN(c2ncnc3c2cnn3Cc2ccc(Cl)cc2)C1 (configuration not stated) | 5% | 2% | -1% | -9% | 0%
CCCCNC(=S)NNC(=O)c1csc(C(C)C)c1 | 19% | -2% | 0% | ? | -18%
COc1ccc(C(=O)N/C(=C\c2ccccc2)C(=O)Nc2cccc(C(=O)O)c2)cc1 | nt | -4% | nt | 5% | -1%
CCOC(=O)CC(=O)CSc1ncnc2c1nnn2-c1ccc(F)cc1 | -8% | -1% | 1% | 5% | ?
CC1CCc2c(sc3nc(-c4cc5cc(Br)ccc5oc4=O)[nH]c(=O)c23)C1 (configuration not stated) | nt | nt | nt | nt | 5%
Cc1ccsc1/C=N/NC(=O)c1ccc2c(c1)OCCO2 | nt | 0.63µM* | nt | 0.35µM* | 0.95µM*
c1ccc2ncc(-n3cnnn3)cc2c1 | -5% | 7% | -1% | 0% | -4%
CCc1cccc(-n2nnc(-c3nc(-c4ccccc4Cl)no3)c2N)c1 | nt | nt | nt | nt | -3%
O=C(N/N=C/c1ccccn1)c1cc(-c2ccccc2Cl)n[nH]1 | -13% | 3% | 0% | -2% | 24µM*
